{
  "source": "PubChem BioAssay (Tox21)",
  "note": "Records with an inconclusive call do not appear. Entries that show only a call come without a potency. Values without a mark were called inactive. The source made the active and inactive calls. No rule for the calls is given here.",
  "data": [
    {"assay": "qHTS assay to identify small molecule antagonists of the estrogen related receptor signaling pathway with the pleiotropic PPARgamma coactivator (PGC) from Tox21 10K library (AID 1224841); also: actives are mostly falling curves and most rising ones were filed inactive; nearly all actives have a fitted effect of over 50% in size", "conditions": "PGC/ERR reporter cell line, ONE-Glo luciferase, 18 h; series mostly up to 92.4 µM", "excerpt": "U.S. Tox21 Program National Center for Advancing Translational Sciences [NCATS] NIH Chemical Genomics Center [NCGC] U.S. Environmental Protection Agency [EPA] National Institutes of Environmental Health Sciences [NIEHS] National Toxicology Program [NTP] U.S. Food and Drug Administration [FDA] Tox21 Assay Overview: Estrogen related receptors (ERRs), the first orphan nuclear receptors discovered, play an important role in the control of cellular energy metabolism. ERRs are required for high-energy production in response to the environmental challenges. The pleiotropic PPARgamma coactivator (PGC) is a major partner of ERR and a key regulator in energy homeostasis. Together they have been implicated in the etiology of metabolic disorders such as Type 2 diabetes and metabolic syndrome. ERR-alpha was also identified as an adverse marker for breast cancer progression; ERR-alpha-positive tumors have a poor prognosis. To screen and to identify environmental compounds that perturb the ERR and PGC/ERR signaling pathways could provide valuable information for potential therapeutic or preventive measures in the treatment of metabolic disease. For identifying PGC/ERR antagonists, PGC/ERR cell line (provided by NTP) has been used to screen Tox21 10K library.\nTox21 Assay Protocol Summary: The PGC/ERR cells were dispensed at 2,000 cells/5 ul/well in 1536-well white plates using a Multidrop dispenser. After the assay plates were incubated at a 37 C/5% CO2 incubator for 6 hours, 23 nL of compounds dissolved in DMSO, positive and negative controls or DMSO only was transferred to the assay plate by a pin tool. The plates were incubated at 37 C for 18 hours. 4 ul/well of One-Glo reagent was added into the assay plates using a Flying Reagent Dispenser. After 30-minute incubation at room temperature, the luminescence intensity in the plates was measured using a ViewLux plate reader.", "values": [
      {"smiles": "CCCCCN(CCCOC)C(=O)C(CCC(=O)O)NC(=O)c1ccc(Cl)c(Cl)c1", "note": "(stereo not given)", "Potency": "inactive"},
      {"smiles": "CCCOCCOCCOCCO", "Potency": "inactive"},
      {"smiles": "O=CO", "activity, negative = inhibition": "4.47% [at 8.39 µM]"},
      {"smiles": "C[CH2][Ge]([Cl])([CH2]C)[CH2]C", "Potency": "inactive"},
      {"smiles": "CC(C)(CO)[C@@H](O)C(=O)NCCCO", "Potency": "inactive"},
      {"smiles": "C1CCN2C[C@@H]3C[C@@H](CN4CCCC[C@@H]34)[C@H]2C1", "Potency": "inactive"},
      {"smiles": "Cc1cccc(Nc2ccncc2S(=O)(=O)NC(=O)NC(C)C)c1", "Potency": "inactive"},
      {"smiles": "C[C@H](CCC(=O)NCC(=O)O)[C@H]1CC[C@H]2[C@@H]3[C@H](O)C[C@@H]4C[C@H](O)CC[C@]4(C)[C@H]3C[C@H](O)[C@]12C", "Potency": "inactive"},
      {"smiles": "c1ccccc1", "Potency": "inactive"},
      {"smiles": "CN[C@@H]1[C@@H](O)[C@@H](O[C@@H]2[C@H](O)[C@H](O[C@H]3OC(CN)=CC[C@H]3N)[C@@H](N)C[C@H]2N)OCC1(C)O", "note": "(stereo not given in full)", "Potency": "inactive"},
      {"smiles": "CC1CCC(C(C)(C)S)C(=O)C1", "note": "(stereo not given)", "Potency": "inactive"},
      {"smiles": "CCNC(=O)NCCCOc1cccc(CN2CCCCC2)c1", "Potency": "inactive"},
      {"smiles": "CN(C)CCOCCN(C)CCO", "Potency": "inactive"},
      {"smiles": "CCCCCCCCCOCC1CO1", "note": "(stereo not given)", "Potency": "inactive"},
      {"smiles": "CC(=O)c1ccc2c(c1)CCCC2", "Potency": "inactive"},
      {"smiles": "CC(=O)Nc1ccc(C)cc1", "Potency": "inactive"},
      {"smiles": "O=C(Oc1ccccc1C(=O)O)c1ccccc1O", "Potency": "inactive"},
      {"smiles": "CC(C)(c1ccc(Oc2ccc3c(c2)C(=O)OC3=O)cc1)c1ccc(Oc2ccc3c(c2)C(=O)OC3=O)cc1", "Potency": "inactive"},
      {"smiles": "CC(C)C(=O)c1ccccc1", "Potency": "inactive"},
      {"smiles": "O=P(O)(O)OCC(O)CO", "note": "(stereo not given)", "Potency": "inactive"},
      {"smiles": "C[C@@H]1C[C@H]2[C@@H]3C[C@H](F)C4=CC(=O)C=C[C@]4(C)[C@@]3(F)[C@@H](O)C[C@]2(C)[C@@]1(O)C(=O)CO", "Potency": "inactive"},
      {"smiles": "CCC1COC(=O)O1", "note": "(stereo not given)", "Potency": "inactive"},
      {"smiles": "CCCCC(C)C(=O)O", "note": "(stereo not given)", "Potency": "inactive"},
      {"smiles": "COc1cccc2sc(N)nc12", "Potency": "inactive"},
      {"smiles": "C=CCOCC(CO)(COCC=C)COCC=C", "Potency": "inactive"},
      {"smiles": "C=CCOc1c(Br)cc(Br)cc1Br", "Potency": "inactive"},
      {"smiles": "Cc1ncc([N+](=O)[O-])n1CC(O)CCl", "note": "(stereo not given)", "Potency": "inactive"},
      {"smiles": "CCCOC(=O)CCCCC(=O)OCCC", "Potency": "inactive"},
      {"smiles": "CCc1nccnc1C", "Potency": "inactive"},
      {"smiles": "NS(=O)(=O)c1ccccc1OC(F)(F)F", "Potency": "inactive"},
      {"smiles": "O=[Si]=O", "Potency": "inactive"},
      {"smiles": "CCCCCCCCCCC", "Potency": "inactive"},
      {"smiles": "CC(=O)OCCCc1ccccc1", "Potency": "inactive"},
      {"smiles": "CC(=O)/C=C/c1ccco1", "Potency": "inactive"},
      {"smiles": "CC(C)COC(=O)COc1ccc(Cl)cc1Cl", "Potency": "inactive"},
      {"smiles": "CCCCOC(=O)C(C)OC(=O)CCC", "note": "(stereo not given)", "Potency": "inactive"},
      {"smiles": "CC(C)COC(=O)/C=C/c1ccccc1", "Potency": "inactive"},
      {"smiles": "C=C(C)C(=O)OCCCCCCOC(=O)C(=C)C", "Potency": "inactive"},
      {"smiles": "Cc1ccccc1C", "Potency": "inactive"},
      {"smiles": "CC(Cl)COP(=O)(OCC(C)Cl)OCC(C)Cl", "note": "(stereo not given)", "Potency": "inactive"}
    ]}
  ]
}
